Consider ten molecules from PubChem BioAssay.

The subject of the assay is wheat germ agglutinin (Triticum aestivum), Alexa647-labelled. The assay can be described thus: wheat germ agglutinin binders on compound microarrays, profiling panel, artefact control for SMM control-protein annotation, biochemical, small-molecule microarray, 635/667 nm fluorescence (AID 1140).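 Also: score merges 667 nm feature emission with signal to noise over triplicate slides.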 Conditions: WGA-A647 binding, 635 nm fluorescence, higher = more signal.
Molecule `CO[C@H]1O[C@H](CO)[C@@H](OC(=O)Nc2ccccc2)[C@@H]2OC(=O)[C@H](Cc3ccccc3)C/C=C/C[C@@H](Cc3ccccc3)C(=O)O[C@@H]12` yielded a composite z-score of 0.588.
The same measure for `CCCCC(=C=CC[C@@H](O)c1ccc(OCCO)cc1)C[C@@H](O)c1ccccn1`: -0.146; for `C=CCC(OC(C)=O)[C@@H]1[C@@H](N(Cc2cccc3ccccc23)C(=O)c2ccc(-c3ccccc3)cc2)c2cc(OCCCO)ccc2N1C(=O)c1ccc2ccccc2n1` (stereo not given in full): 0.922; for `COCCOC(=O)N1C(=O)[C@@]2(c3cc(C#CC4(O)CCCCCC4)ccc31)[C@H](c1ccc(OCCO)cc1)N1[C@H](c3ccccc3)[C@H](c3ccccc3)OC(=O)[C@H]1[C@@H]2C(N)=O`: 0.613.
The same measure for `COc1ccc([Si](C)(C)[C@H]2[C@H](CCO)O[C@@]3(C(=O)N(Cc4ccc(N5CCOC5=O)cc4)c4ccccc43)[C@@H]2C)cc1`: 0.433.
The same measure for `Cc1c(-c2ccc(-c3ccc(Cl)c(Cl)c3)o2)nc(-c2ccccc2)c2c1CO[Si]2(C(C)C)C(C)C`: 0.284; for `O=C1OCCC=C[C@H]2OC34C=CCN(CCN5CCOCC5)C(=O)[C@H]3N(CCCO)C(=O)[C@@H]4C12` (stereo not given in full): -0.458; for `COC(=O)[C@@]1(Cc2ccc(F)cc2)[C@H]2c3cc(C(=O)N(C)C)n(CCO)c3C[C@H]2CN1C(=O)c1ccccc1`: 0.718.
In turn, `CC(C)C[C@H]1NC(=O)[C@@H](C)NC(=O)[C@@]23C(=O)N[C@@H](Cc4ccccc4)C2[C@H](C)[C@@]2(C)O[C@H]2C3/C=C/C/C=C\CNC1=O` (stereo not given in full) had a composite z-score of 0.532.
In turn, `N#Cc1ccc(C(O)C2C=CC3C(=O)N(c4ccccc4)C(=O)C3N2Nc2ccc([N+](=O)[O-])cc2)cc1` (stereo not given) returned a composite z-score of 1.4.
